The record followed here is PubChem BioAssay (Tox21).

Inconclusive results are not listed. The source made the active and inactive calls. Calls come from the whole dose curve; as a rule, active = well fitted cell-killing curve with a large enough effect in the repeat runs; inconclusive = weak or mixed curves, or effect the other way; inactive = no such curve, though single readings can be large or run the other way.
% is set by controls: 0 for no effect and ±100 for the full control effect; potency is the fitted concentration of half-maximal effect.

This assay in a line: qHTS assay to identify small molecule agonists of the RXR signaling pathway - cell viability counter screen (AID 1159529). Note: nearly all actives have a fitted effect of over 50% in size. Conditions: RXR-alpha-bla HEK293T viability, CellTiter-Glo, 16 h; series mostly up to 76.8 µM; activity change, negative = cytotoxicity: at the top concentration. The source says: National Center for Advancing Translational Sciences [NCATS]
NIH Chemical Genomics Center [NCGC]
U.S. Environmental Protection Agency [EPA]
National Institutes of Environmental Health Sciences [NIEHS]
National Toxicology Program [NTP]
U.S. Food and Drug Administration [FDA]
The Retinoid X receptor (RXR), a nuclear hormone receptor expressed in liver, spleen, placenta, epidermis, central nervous system. These receptors are able to form homo and heterodimers with other nuclear receptors and due to this heterodimerizing ability, RXR functions as master regulators producing diverse physiological effects. Three subtypes of RXR exist; alpha, beta and gamma. Retinoid X receptor alpha (RXR-alpha) has potential roles in metabolic signaling pathways, skin alopecia, dermal cysts, cardiac development, insulin sensitization etc. Therefore screening environmental chemicals on RXR-alpha signaling can be used for the studies focused on such therapeutic applications. For quantification of RXR-alpha ligands signaling, GeneBLAzer RXR alpha-UAS-bla HEK 293T (Life Technologies, Carlsbad, CA) cells containing a beta-lactamase reporter-gene under control of Retinoid X receptor-alpha response element were used to screen Tox21 10K library. The cytotoxicity of the Tox21 compound library against the RXR-alpha HEK 293T cell line was tested in parallel by measuring cell viability using CellTiter-Glo assay (Promega Corporation, Madison, WI) in the same wells.
Tox21 Assay Protocol Summary:
RXR-alpha HEK 293T cells were dispensed at 2,000 cells/6 uL of assay medium containing 2% charcoal-stripped FBS using a Multidrop Combi (ThermoFisher Scientific, Waltham, MA) dispenser. The assay was performed in black wall/clear-bottom 1536-well plates (Greiner Bio-One North America Inc. Monroe, NC). Tetraoctyl ammonium bromide was used as a positive control in the cytotoxicity screen. After the assay plates were incubated at 37 C and 5% CO2 for 5 hr, 23 nL of compounds dissolved in DMSO, positive control or DMSO only were transferred to the assay plate by a Pintool station (Kalypsys, San Diego, CA). The assay plates were incubated at 37 C and 5% CO2 for 16 hr. One uL of LiveBLAzer B/G FRET substrate (Life Technologies) was added using a Flying Reagent Dispenser (FRD) (Aurora Discovery, San Diego, CA) and the plates were incubated at room temperature for 2 hr. Fluorescence intensity (405 nm excitation, 460/530 nm emission) was measured using an Envision plate reader (PerkinElmer, Shelton, CT). For cytotoxicity, 4 uL/well of CellTiter-Glo reagent was added into the assay plates using an FRD. After 30 min incubation at room temperature, the luminescence intensity was measured using a ViewLux plate reader (PerkinElmer).
Background: In qHTS, concentration-response curves come from the screen itself.
For the molecule `CC(C)(Oc1ccc(Cl)cc1)C(=O)OCCCOC(=O)C(C)(C)Oc1ccc(Cl)cc1`, the “activity change, negative = cytotoxicity” value was -1.11% [at 35.3 µM] (inactive).
Same read-out and setting: the same measure for `CCCOc1ccc2nc(NC(=O)OC)[nH]c2c1`: 10.5% [at 35.3 µM] (inactive).
Regarding `CCCCCCCCCCCCC(=O)O`, the Potency was 24.6 µM (active).
For `CCCCCOC(=O)c1ccc(O)cc1`, the “activity change, negative = cytotoxicity” value is -21.1% (inactive).
Regarding `CCCCCCCCN(C)C`, the “activity change, negative = cytotoxicity” value is 11.8% (inactive).
Still for that read-out and setting: the same measure for `CCCCCC/C=C/C=O`: -1.05% (inactive); for `Cc1ccccc1N=Nc1ccc(N=Nc2c(O)ccc3ccccc23)c(C)c1`: 3.94% [at 35.3 µM] (inactive).
With `Cc1cccc(Oc2ccccc2)c1`, the Potency is 1.9 µM (active).
With `CN(C(=O)CCCOc1ccc2[nH]c(=O)ccc2c1)C1CCCCC1`, the “activity change, negative = cytotoxicity” value was 7.91% [at 35.3 µM] (inactive).
Still for that read-out and setting: the same measure for `Cc1cccc(OCCOc2cccc(C)c2)c1`: -10.2% (inactive); for `CN1CCN(C2=Nc3ccccc3Sc3ccc(Cl)cc32)CC1`: -18.7% [at 35.3 µM] (inactive).
Consider `c1ccc(CNCc2ccccc2)cc1`, for which the “activity change, negative = cytotoxicity” value is -19.2% (inactive).
On to `NC[C@H]1O[C@H](O[C@H]2[C@H](O)[C@@H](O[C@H]3O[C@H](CO)[C@@H](O)[C@H](N)[C@H]3O)[C@H](N)C[C@@H]2N)[C@H](O)[C@@H](O)[C@@H]1O`, for which the activity change, negative = cytotoxicity was -2.14% [at 6.97 µM] (inactive).
On the same count and under the same terms, under `COc1ccc2[nH]c(S(=O)Cc3ncc(C)c(OC)c3C)nc2n1` (stereo not given) stands 3.1% [at 35.3 µM] (inactive); under `Nc1nc(N)c(-c2ccccc2)s1`, 7.3% [at 35.3 µM] (inactive); under `O=C(O)Cc1cc(I)c(Oc2ccc(O)c(I)c2)c(I)c1`, -9.49% (inactive).
Consider `O=C(Cl)c1c(Cl)cccc1Cl`, for which the “activity change, negative = cytotoxicity” value was -0.46% (inactive).
Turning to `CCN1CCC[C@H]1CNC(=O)c1c(OC)ccc(Br)c1OC`, the “activity change, negative = cytotoxicity” value was 9.75% [at 35.3 µM] (inactive).
Take `O=C(O)/C=C/c1cnc[nH]1`: the “activity change, negative = cytotoxicity” value is 1.87% (inactive).
Still for that read-out and setting: the same measure for `Cc1occc1S`: -29.4% (inactive).
Still for that read-out and setting: the same measure for `CC(C)(C)c1cc(CO)cc(C(C)(C)C)c1O`: -13.1% (inactive).
The same measure, in the same setting: under `CC(C)c1ccc2c(C(C)C)cc(C(C)C)c(S(=O)(=O)O)c2c1` stands -3.37% (inactive); under `CCCCCCCCC(CO)CCCCCC` (stereo not given), 2.84% (inactive).
`Cn1sccc1=O`: the Potency result is “inactive”.
With `Cc1ncsc1CCO`, the “activity change, negative = cytotoxicity” value was 5.75% (inactive).
Same read-out and setting: under `C=C(C)C(=O)OCCOc1ccccc1` stands -9.68% (inactive); under `CC(=O)/C(C)=C/C1C(C)=CCCC1(C)C` (stereo not given), 6.21% (inactive); under `CCCCCCCCCCCCCCCCCBr`, -2.08% [at 15.8 µM] (inactive).
Same read-out and setting: the same measure for `CNS(=O)(=O)Cc1ccc2[nH]cc(CCN(C)C)c2c1`: 4.46% [at 35.3 µM] (inactive); for `Cc1cc(NC(=O)C(=O)O)cc(C)c1Oc1ccc(O)c2c1CCC2`: -3.14% (inactive); for `CCCCOC(=O)c1ccccc1C(=O)OCC(CC)CCCC` (stereo not given): -19.3% (inactive).
The same measure, in the same setting: the same measure for `O=[N+]([O-])c1cccc(Cl)c1Cl`: 0.66% (inactive); for `CC(=O)SCc1ccco1`: -0.761% (inactive); for `CCCCOCCOCCOCCOCCO`: -14.3% (inactive).
As for `CN1CCC(=C2c3ccccc3C=Cc3ccccc32)CC1`, the “activity change, negative = cytotoxicity” value is -13.9% [at 35.3 µM] (inactive).
The same measure, in the same setting: under `CCCCCCCCCO` stands 13.1% (inactive).
Same read-out and setting: the same measure for `Cl/C(=C\n1cncn1)c1ccc(Cl)cc1Cl`: -2.32% [at 35.3 µM] (inactive); for `CCN(CC)C(C)CN1c2ccccc2Sc2ccccc21` (stereo not given): -16.1% [at 35.3 µM] (inactive); for `Oc1ccc(O)c2c(O)cccc12`: 2.31% (inactive).
Same read-out and setting: the same measure for `CC(C)(C)c1ccc(S)cc1`: 1.69% (inactive).
